Measured values as given in PubChem BioAssay (Tox21).
Inconclusive results are not listed. Activity calls are given as the source filed them. Unless noted, the call rests on the fitted dose curve; in most records, active means well fitted curve in the direction sought with a large enough effect in the repeat runs; inconclusive means weak or mixed curves; inactive means no such curve, though single readings can be large; an effect the other way counts as inactive or inconclusive.

What was measured:
[1] = qHTS assay to identify small molecule agonists of the hypoxia (HIF-1) signaling pathway - cell viability counter screen (AID 1224844; calls by dose curve; further: nearly all actives have a fitted effect of over 50% in size; further: potency means the concentration at half of the fitted maximal effect); conditions: HRE-bla ME-180 viability, CellTiter-Glo luminescence, 17 h; series mostly up to 76.8 µM
In short: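 HRE-bla ME-180 cells in medium with 0.5% dialyzed FBS were preincubated 5 hrs at 37C, exposed to compounds for 17 hrs, then viability was read as CellTiter-Glo luminescence after 30 min at room temperature, in the reporter wells.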

[2] = qHTS assay to identify small molecule agonists of H2AX - cell viability counter screen (AID 1224847; calls by dose curve; further: nearly all actives have a fitted effect of over 30% in size; further: potency means the concentration at half of the fitted maximal effect); conditions: CHO-K1 viability, CellTiter-Glo luminescence, 3 h; series mostly up to 154 µM
In short: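 Wild-type CHO-K1 cells (10% FBS medium) were plated overnight at 37C, exposed to compounds at 15 concentrations for 3 hr at 37C (0.76% DMSO final), and viability was read as CellTiter-Glo luminescence after 30 min at room temperature.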

[3] = qHTS assay to identify small molecule antagonists of the estrogen related receptor (ERR) signaling pathway from Tox21 library (AID 1224848); conditions: ERR reporter cell line, luciferase antagonist mode, 18 h; series mostly up to 92.4 µM; further: nearly all actives have a fitted effect of over 50% in size; further: potency means the concentration at half of the fitted maximal effect
In short: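 ERR reporter cell line (from NTP) seeded 2,000 cells/well, rested 6 h at 37 C/5% CO2, then pin-dosed with compounds in DMSO. After 18 h at 37 C, ONE-Glo added; luminescence read after 30 min at room temperature.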

[4] = qHTS assay to identify small molecule agonists of the estrogen related receptor (ERR) signaling pathway from Tox21 library (AID 1224849; calls by dose curve; further: nearly all actives have a fitted effect of over 15% in size); conditions: ERR reporter cell line, ONE-Glo luciferase, 18 h; at 92.4 µM (top of the series) unless noted
In short: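 ERR reporter cell line (NTP) seeded, rested 6 h at 37 C/5% CO2, then pinned with Tox21 compounds in DMSO. After 18 h at 37 C, ONE-Glo luciferase luminescence was read following 30 min at room temperature.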

[5] = qHTS RealTime-Glo MT Cell Viability Assay in HepG2 cells - 24 hour (AID 1224867); conditions: RealTime-Glo luminescence; series mostly up to 76.8 µM; further: nearly all actives have a fitted effect of over 50% in size; further: potency means the concentration at half of the fitted maximal effect
In short: (§1)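 Cells + NanoLuc/prosubstrate dispensed (600 cells/well) → 5 h at 37 C/5% CO2 → compounds in DMSO transferred → 40 h incubation at 37 C, luminescence read at 0, 8, 16, 24, 32, 40 h.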

[6] = qHTS RealTime-Glo MT Cell Viability Assay in HEK293 cells - 32 hour (AID 1224868); conditions: RealTime-Glo luminescence; series mostly up to 76.8 µM; further: nearly all actives have a fitted effect of over 50% in size; further: potency means the concentration at half of the fitted maximal effect
In short: (§2)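 Tox21 10K qHTS, HEK293, 600 cells/well, RealTime-Glo reagent co-dispensed with cells; 5 h preincubation, compound by pintool, 37 C, luminescence at 0–40 h.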

[7] = A CellTox Green Cytotoxicity Assay to monitor cytotoxicity in HEK293 cells - 0 hour (AID 1224869); conditions: CellTox Green fluorescence; series mostly up to 76.8 µM; further: nearly all actives have a fitted effect of over 50% in size
In short: (§3)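 HEK293 cells premixed with CellTox Green dye were seeded at 600 cells/well and left 5 h at 37 C/5% CO2 before pin transfer of 23 nL compound in DMSO. Fluorescence from dye bound to dead-cell DNA was read during 40 h treatment.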

[8] = qHTS RealTime-Glo MT Cell Viability Assay in HepG2 cells - 40 hour (AID 1224870); conditions: RealTime-Glo luminescence; series mostly up to 76.8 µM; further: nearly all actives have a fitted effect of over 50% in size; further: potency means the concentration at half of the fitted maximal effect
In short: (§4)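 HepG2 cells (600/well) mixed with RealTime-Glo MT reagent, settled 5 h at 37 C/5% CO2 before compound addition. Nonlytic NanoLuc luminescence from viable-cell prosubstrate reduction read repeatedly during 40 h treatment at 37 C.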

[9] = A CellTox Green Cytotoxicity Assay to monitor cytotoxicity in HEK293 cells - 40 hour (AID 1224871); conditions: CellTox Green fluorescence; series mostly up to 76.8 µM; further: nearly all actives have a fitted effect of over 45% in size; further: potency means the concentration at half of the fitted maximal effect
In short: as §3

[10] = qHTS RealTime-Glo MT Cell Viability Assay in HEK293 cells - 16 hour (AID 1224872); conditions: RealTime-Glo luminescence; series mostly up to 76.8 µM; further: nearly all actives have a fitted effect of over 50% in size; further: potency means the concentration at half of the fitted maximal effect
In short: as §2

[11] = qHTS RealTime-Glo MT Cell Viability Assay in HepG2 cells - 8 hour (AID 1224873); conditions: RealTime-Glo luminescence; series mostly up to 76.8 µM; further: nearly all actives have a fitted effect of over 55% in size; further: potency means the concentration at half of the fitted maximal effect
In short: as §4

[12] = qHTS RealTime-Glo MT Cell Viability Assay in HEK293 cells - 40 hour (AID 1224874); conditions: RealTime-Glo luminescence; max response: hits give low values; further: nearly all actives have a fitted effect of over 50% in size; further: potency means the concentration at half of the fitted maximal effect
In short: (§5)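 HEK293 cells mixed with RealTime-Glo reagents (NanoLuc plus cell-permeant prosubstrate) at 600 cells/well, preincubated 5 h at 37 C/5% CO2, then given 23 nL compound in DMSO. Nonlytic luminescence from viable cells was read at 0, 8, 16, 24, 32 and 40 h.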

[13] = A CellTox Green Cytotoxicity Assay to monitor cytotoxicity in HEK293 cells - 24 hour (AID 1224875); conditions: CellTox Green fluorescence; series mostly up to 76.8 µM; further: nearly all actives have a fitted effect of over 45% in size; further: potency means the concentration at half of the fitted maximal effect
In short: as §3

[14] = A CellTox Green Cytotoxicity Assay to monitor cytotoxicity in HepG2 cells - 16 hour (AID 1224876); conditions: CellTox Green fluorescence; series mostly up to 76.8 µM; further: nearly all actives have a fitted effect of over 45% in size; further: potency means the concentration at half of the fitted maximal effect
In short: (§6)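 HepG2 cells were seeded together with the CellTox Green dye at 600 cells/well, left 5 h at 37 C/5% CO2, then given compounds in DMSO. Fluorescence from dye bound to dead-cell DNA was read repeatedly over 40 h of treatment at 37 C.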

[15] = qHTS RealTime-Glo MT Cell Viability Assay in HepG2 cells - 32 hour (AID 1224877); conditions: RealTime-Glo luminescence; series mostly up to 76.8 µM; further: nearly all actives have a fitted effect of over 55% in size; further: potency means the concentration at half of the fitted maximal effect
In short: as §1

[16] = A CellTox Green Cytotoxicity Assay to monitor cytotoxicity in HepG2 cells - 40 hour (AID 1224879); conditions: CellTox Green fluorescence; series mostly up to 76.8 µM; further: nearly all actives have a fitted effect of over 40% in size; further: potency means the concentration at half of the fitted maximal effect
In short: as §6

[17] = qHTS RealTime-Glo MT Cell Viability Assay in HEK293 cells - 0 hour (AID 1224880); conditions: RealTime-Glo luminescence; series mostly up to 76.8 µM; further: nearly all actives have a fitted effect of over 45% in size; further: potency means the concentration at half of the fitted maximal effect
In short: as §5

[18] = qHTS assay to identify small molecule agonists of H2AX (AID 1224845; active means well fitted activation curve with a large enough effect in the signal ratio in the repeat runs, not every such curve was filed as active; the % refers to the signal ratio); conditions: CHO-K1 phospho-H2AX Ser139 HTRF, 3 h; series mostly up to 154 µM
In short: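 Wild-type CHO-K1 cells, plated overnight, exposed 3hr at 37C to 15 concentrations (0.76% DMSO final). Lysed, then HTRF anti-pH2AX (S139) cryptate and anti-H2AX-d2 antibodies, 24 hr room temperature; 665/620 nm emission read.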

[19] = qHTS assay to identify small molecule agonists of the hypoxia (HIF-1) signaling pathway (AID 1224846; active means well fitted activation curve with a large enough effect in the signal ratio in the repeat runs, not every such curve was filed as active; the % refers to the signal ratio); conditions: HRE-bla ME-180 cells, beta-lactamase ratio, 17 h; series mostly up to 76.8 µM
In short: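 HRE-bla ME-180 cells (beta-lactamase reporter under hypoxia response element) were plated at 2,000 cells/well in medium with 0.5% dialyzed FBS, rested 5 hrs, then given compounds in DMSO for 17 hrs at 37C, 5% CO2. Reporter induction was read with CCF4-AM FRET substrate.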

[20] = A CellTox Green Cytotoxicity Assay to monitor cytotoxicity in HepG2 cells - 24 hour (AID 1224878); conditions: CellTox Green fluorescence; series mostly up to 76.8 µM; further: nearly all actives have a fitted effect of over 45% in size; further: potency means the concentration at half of the fitted maximal effect
In short: as §6
On the % scale 0 is the no-effect control and ±100 the full control effect.

N#Cc1sc2c(=O)c3ccccc3c(=O)c=2sc1C#N
inactive: activity change, positive = activation [4] -74.5% | Potency [7]
active: Potency [1] 4.9 µM | Potency [2] 101 µM | Potency [3] 61.1 µM | Potency [5] 11 µM | Potency [6] 17.4 µM | Potency [8] 11 µM | Potency [9] 15.5 µM | Potency [10] 11 µM | Potency [11] 9.77 µM | Potency [12] 17.4 µM | Potency [13] 21.9 µM | Potency [14] 17.4 µM | Potency [15] 11 µM | Potency [16] 13.8 µM | Potency [17] 7.76 µM

CO/N=C(/C1=NOCCO1)c1ccccc1Oc1ncnc(Oc2ccccc2Cl)c1F
active: Potency [2] 12.7 µM
inactive: Potency [18] | Potency [19] | Potency [7] | Potency [9] | Potency [10] | Potency [11] | Potency [13] | Potency [14] | Potency [16]

S=C=NCCc1ccccc1
active: Potency [6] 49.1 µM | Potency [9] 43.7 µM | Potency [10] 43.7 µM | Potency [12] 49.1 µM | Potency [13] 43.7 µM
inactive: Potency [1] | Potency [7] | Potency [11] | Potency [17]

O=[N+]([O-])c1cc(C(F)(F)F)c(Cl)c([N+](=O)[O-])c1Nc1ncc(C(F)(F)F)cc1Cl
active: Potency [1] 6.92 µM | Potency [2] 50.5 µM | Potency [5] 21.9 µM | Potency [6] 1.74 µM | Potency [8] 11 µM | Potency [9] 24.5 µM | Potency [10] 2.75 µM | Potency [11] 24.5 µM | Potency [13] 38.9 µM | Potency [14] 43.6 µM | Potency [15] 17.4 µM | Potency [20] 12.3 µM | Potency [16] 3.89 µM
inactive: Potency [7] | Potency [17]

O=S1(=O)OCC2C(CO1)C1(Cl)C(Cl)=C(Cl)C2(Cl)C1(Cl)Cl (stereo unspecified)
inactive: Potency [18] | Potency [19] | Potency [2] | Potency [7] | Potency [8] | Potency [13] | Potency [14] | Potency [20] | Potency [17]
active: Potency [6] 21.9 µM | Potency [9] 49 µM | Potency [10] 19.5 µM | Potency [12] 21.9 µM

Nc1ccc(N=Nc2ccccc2)cc1
inactive: Potency [3] | Potency [5] | Potency [7] | Potency [8] | Potency [9] | Potency [13] | Potency [14] | Potency [15] | Potency [20] | Potency [17]

c1ccc(Nc2ccc(Nc3ccccc3)cc2)cc1
inactive: Potency [1] | Potency [3] | activity change, positive = activation [4] -22.9% | Potency [5] | Potency [8] | Potency [14] | Potency [15] | Potency [20] | Potency [16]
active: Potency [6] 21.8 µM | Potency [10] 19.4 µM | Potency [12] 19.4 µM

CCCCON=O
inactive: Potency [18] | Potency [19] | Potency [3] | activity change, positive = activation [4] -4.4% | Potency [5] | Potency [6] | Potency [7] | Potency [8] | Potency [9] | Potency [10] | Potency [11] | max response [12] 4.44% | Potency [13] | Potency [14] | Potency [15] | Potency [16] | Potency [17]

COP(=S)(OC)Oc1nc(Cl)c(Cl)cc1Cl
inactive: Potency [18] | Potency [19] | Potency [2] | Potency [3] | Potency [5] | Potency [6] | Potency [7] | Potency [8] | Potency [9] | Potency [10] | Potency [11] | max response [12] -0.946% | Potency [13] | Potency [15] | Potency [20] | Potency [16] | Potency [17]

BrCC(Br)(Br)Br
inactive: Potency [18] | Potency [19] | Potency [2] | Potency [3] | Potency [5] | Potency [7] | Potency [8] | Potency [11] | Potency [13] | Potency [15] | Potency [20] | Potency [16] | Potency [17]
active: Potency [6] 45.3 µM | Potency [10] 25.5 µM | Potency [12] 45.3 µM
